Results on 11 molecules are retold here after the supplement of paper PMC10105736.

± gives the standard deviation of the averaged measurements.

Common to all, as to assay: MAPPIT interaction score (arbitrary units); higher = stronger binary interaction signal, active = hit call of the paper
In one experiment the target is CG9133. The settings on record: MAPPIT configuration: N-N; pair source set: screen_1.
Another experiment concerns the target GstT2. The settings on record: MAPPIT configuration: N-N; pair source set: screen_1.
The target in the next experiment is Caf1-55. The settings on record: pair source set: Lit-BM-16.
For a further experiment, the target named is Rph. The note with it: MAPPIT configuration: N-C; pair source set: RRS.
The next experiment addresses CanA1. The note with it: MAPPIT configuration: N-N; pair source set: Lit-BS-16.
Another experiment addresses CROT. The settings on record: MAPPIT configuration: N-N; pair source set: Curagen_high_conf.
A further experiment addresses CG9825. The settings on record: MAPPIT configuration: N-C; pair source set: screen_4.
Another experiment has as its target CG9106. The settings on record: MAPPIT configuration: N-N; pair source set: screen_2.
A further experiment concerns the target CHES-1-like. The note with it: MAPPIT configuration: N-C; pair source set: screen_4.
In the next experiment the target is Mf. The note with it: MAPPIT configuration: N-C; pair source set: screen_3.
Another experiment deals with mri. The settings on record: MAPPIT configuration: N-N; pair source set: screen_1.
Another experiment has as its target CSN4. The note with it: MAPPIT configuration: N-C; pair source set: Lit-BM-16.
The next experiment concerns the target Cog6. The note with it: MAPPIT configuration: N-N; pair source set: Finley_Y2H.
The target in the next experiment is CG9676. The settings on record: MAPPIT configuration: N-N; pair source set: RRS.
For the next experiment, the target named is Caper. The note with it: MAPPIT configuration: N-N; pair source set: DPIM.
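Note: HEK293T cells with Epo stimulation, STAT-responsive firefly luciferase reporter, fold induction versus unstimulated cells divided by the larger fold induction of two negative controls lacking either bait or prey.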

B1: Tollo (protein)
chain: MLATTHMLYVLIATCVIPIFGAALSKTVLYQAPDECRWSGGGEHDITLVCHLRTINSELENTNFSVIQPQNTVRLRLECNDALFFQSSLSPDSFRSLVELRDLTIEYCKLGNLTDGSFRGLQELRNLTIRTHNGDWSTMSLEMASNSFVEFRQLERLDLSLNNIWLIPDGMVCPLKSLQHLNASYNKIQDISNFYFSASLSSRKARVCGSTLQSLDLSANKMVSLPTAMLSALGRLTHLNMAKNSMSFLADRAFEGLLSLRVVDLSANRLTSLPPELFAETKQLQEIYLRNNSINVLAPGIFGELAELLVLDLASNELNSQWINAATFVGLKRLMMLDLSANKISRLEAHIFRPLASLQILKLEDNYIDQLPGGIFADLTNLHTLILSRNRISVIEQRTLQGLKNLLVLSLDFNRISRMDQRSLVNCSQLQDLHLNDNKLQAVPEALAHVQLLKTLDVGENMISQIENTSITQLESLYGLRMTENSLTHIRRGVFDRMSSLQILNLSQNKLKSIEAGSLQRNSQLQAIRLDGNQLKSIAGLFTELPNLVWLNISGNRLEKFDYSHIPIGLQWLDVRANRITQLGNYFEIESELSLSTFDASYNLLTEITASSIPNSVEVLYLNDNQISKIQPYTFFKKPNLTRVDLVRNRLTTLEPNALRLSPIAEDREIPEFYIGHNAYECDCNLDWLQKVNRESRTQPQLMDLDQIHCRLAYARGSSHVSLIEAKSDDFLCKYASHCFALCHCCDFQACDCKMECPDRCSCYHDQSWTSNVVDCSRASYEQTLPSHIPMDSTQLYLDGNNFRELQSHAFIGRKRLKVLHLNHSRIEVLHNRTFYGLLELEVLQLQSNQLKALNGNEFQGLDNLQELYLQHNAIATIDTLTFTHLYHLKILRLDHNAITSFAVWNFLPSYLNELRLASNPWTCSCEFIDKLRDYINRHEYVVDKLKMKCDVISGNSTQQMVIYPGSGEPASLPVVQCSQTLPLGLDNNFNYAEQAGGENASNATSTKMILNQPPKLDYIPILVAILTAFIFVMICISLVFIFRQEMRVWCHSRFGVRLFYNAQKDVDKNEREKLFDAFVSYSSKDELFVNEELAPMLEMGEHRYKLCLHQRDFPVGGYLPETIVQAIDSSRRTIMVVSENFIKSEWCRFEFKSAHQSVLRDRRRRLIVIVLGEVPQKELDPDLRLYLKTNTYLQWGDKLFWQKLRFALPDVSSSQRSNVAGQSCHVPINHASYHHHHHVHQQAMPLPHSVHHHQQQFMLPPPPQQPGSFRRQPSLHQQQQQQQQIRGNNNTTQQQQQQQAALLMGGGSVGGPAPQMIPLAGGIQQQSLPLPPNQQPTPASRNLHM
With B1, the MAPPIT interaction score with CG9133 is 1.51 (inactive); with GstT2, 2.34 (inactive).

B2: Caf1-55 (protein)
chain: MVDRSDNAAESFDDAVEERVINEEYKIWKKNTPFLYDLVMTHALEWPSLTAQWLPDVTKQDGKDYSVHRLILGTHTSDEQNHLLIASVQLPSEDAQFDGSHYDNEKGEFGGFGSVCGKIEIEIKINHEGEVNRARYMPQNACVIATKTPSSDVLVFDYTKHPSKPEPSGECQPDLRLRGHQKEGYGLSWNPNLNGYLLSASDDHTICLWDINATPKEHRVIDAKNIFTGHTAVVEDVAWHLLHESLFGSVADDQKLMIWDTRNNNTSKPSHTVDAHTAEVNCLSFNPYSEFILATGSADKTVALWDLRNLKLKLHSFESHKDEIFQVQWSPHNETILASSGTDRRLHVWDLSKIGEEQSTEDAEDGPPELLFIHGGHTAKISDFSWNPNEPWIICSVSEDNIMQVWQMAENVYNDEEPEIPASELETNTA
Regarding B2, the MAPPIT interaction score with Caf1-55 (MAPPIT configuration: N-C) is 2.19 (inactive); with Caf1-55 (MAPPIT configuration: N-N), 1.84 ± 0.68; with Rph it was 2.27 (inactive).

B3: CanB (protein)
chain: MGNETSLPMDMCSNFDADEIRRLGKRFRKLDLDNSGALSIDEFMSLPELQQNPLVQRVIDIFDADGNGEVDFKEFIQGVSQFSVRGDKLSKLRFAFRIYDMDNDGYISNGELFQVLKMMVGNNLKDTQLQQIVDKTICFADKDEDGKISFDEFCSVVGNTDIHKKMVVDV
As for B3, the MAPPIT interaction score in the experiment with CanA1 is -0.226 (inactive).

B4: Usp30 (protein)
chain: MESEKILMAAGVTVAAVVGAFVFWGPSGSRLRQRRGQIAGLHNFGLTCFLNTLLQAMAACPQFIAWLQLYNNASPDRKSLITSMLNTLEVVNGTHATLRGDPYSPGAVLRALNALGWVIPQEEHDAHELFHVLLTCLEEEAIRPQPLGCLSDALPTDNDDNSSLAGTATPVGGFRSFSSMAAGLGASQRIGDQPNRPSSAMLTDFLNMEYDESTSLQRLVRSEAHTPDSPASVCERDGNDRLGSVLLDAVSPGTPFGFPLVSNPDSLATPMLGGERSSRPRLPQSQQQQDEGLNRRVSSSCRSLERLHRGPGRVSIWSNMMPSQVAHPFQGAMGAQIVCNGCGSKSAVRYDKFDSITLNLPPQRRTGLSLGHLLSEYITSEDLSDVKCDSCNETTTHTKSVTFAKLPACLCIHVARTVWLPTGQVCKRKDYVHFPESLSMAPYSFVQPHLNSQAGTPWGSTMSLYSSSLPMNNGVGGGEGFGTMFPKNLYRLLAVVVHSGEANSGHFVTYRRGSLRNAHRWYYTSDTIVREVSIDEVLSVPAYLLFYDRGQQRQLNLR
For B4, the MAPPIT interaction score with CROT was 2.05 (inactive).

B5: to (protein)
chain: MFAIAFAVVLCLLVSVDAKFPEDPKPCKYGDGECIMKLCNTLFSENSAEGDPGLNLMQLDPLKVDRMVISQGESSSPVGITLTFTDNLLYGIKDQRIVKVKGFGRDLTAKHEVKIVTKTFSLVGPYNIQGKVLILPISGTGQSNMTMVNVRAIVSFSGKPLVKNGETYLDVTDLKITMKPESSHYHFSNLFNGDKALGDNMNVFLNENSEAIYKETAKAIDRSFGKLYLGVVKGVFSKLPYAKFFADES
As for B5, the MAPPIT interaction score with CG9825 was 0.062 (inactive).

B6: bol (protein)
chain: MHKIAAAPPPSATPGGGLETPLAAPKYGTLIPNRIFVGGISGDTTEADLTRVFSAYGTVKSTKIIVDRAGVSKGYGFVTFETEQEAQRLQADGECVVLRDRKLNIAPAIKKQPNPLQSIVATNGAVYYTTTPPAPISNIPMDQFAAAVYPPAAGVPAIYPPSAMQYQPFYQYYSVPMNVPTIWPQNYQENHSPLLHSPTSNPHSPHSQSHPQSPCWSIEDLRDTLPRV
As to B6, the MAPPIT interaction score with CG9106 is 3.9 (active).

B7: Lasp (protein)
chain: MNKTCARCQKVVYPIEELKCLDKTWHKTCFKCTECGMTLNMKTYKGYNKMPYCEAHIPKAKATAIADTPELKRIAENTKIQSNVKYHADFEKAKGKFTQVADDPETLRIKQNTKHISNVAYHGDLEKKAAMEKQRGSAEVSDSSNESEYFSEQLAAEQFSQYAPTASPIPPAATTLHQQQQQLQHQQQQQYQQHQQQLQQQQHQHQHYLQQQQQTLPPPPIQHQQYNTAAITPTYQQLQQQQQQQQQQRAQQQQLHDPYAHYQQPQALRQQQQQQQQQQQQLLQQQAIKQASHLYPTATSQQQQMPPPQSPANPQQQALNSYNEMRSAILQNSHHPSGNSVDQYDQPQQQQHQPQQQSTNPTLVAAQQQQSHHSLLNNNASNGGISHSHHSNINNNGHGSQNQMLPPQMRRSAASVVAYDGNSKQQVAAGPGAAQNHLQQLYASPNYAAVTPSENSINVKQHASNGHMPNQQQQHVAGGSNIGKIADYDPLTDGPRVVPNAGRSSTTLVYSSEPRGNQGGNSVYPKRIGSVSDIDPANGIYGSLTAAEQAHQQQKHQQYYQQVQMMQQQEHPPQQQQMRQQPSYSSLQEKQSRQSTAMRVYRAIYDYEAQDVDEVSFREGDVIFEVESIDSGWMTGRVERTGKTGMLPANYVEQAVI
For B7, the results for the MAPPIT interaction score with CHES-1-like, with Mf and with mri were 0.887 (inactive), 3.01 (inactive) and 1.83 (inactive), respectively.

B8: CG8306 (protein)
chain: MASSPITDFYAGRNVFITGATGFVGVTIVEKLLRDVPNVGTLYLLMRAKKGKSVQERLEELKKNSVFDKFKELQLQSRLSKIVPIEGDVGLEHLGISPKDRQTLIDNVNVVFHSAATLDFFQSLKETTNINLRGTRRVVELCQQIKNLDALVHVSSAYVNAYLTKVEEKLYPAPEDPEKIIQLSETLNDDALKELEPKLLKDHPNTYTFTKHLAEHEVANVASKFPCGIVRPSMITAAWKEPIPGWTISKNGPQGFFMGASKGVLRRLPLDPSIIMDYIPIDVVVNGIITTGYYVNSLQAKNGGRPADLQIFHLTSSTYKPFRFELMTDKINSYLHDYPLNSAVWYPNLRLVKSLWVFRLSAILFHFIPAIILDLVTKIGGGRPILVRLHKNVWNSLNTLEKFIFTEWHFDSKRLLALSKTLNIVDKKKFFIDIGELAWDEYFSNTILGVRQYLSKEPIKNLEKARRKDKILLGLHVALQLSFWYGVFKLIVCLTGISTAKAALVLPVLYYLFGLL
Take B8: the MAPPIT interaction score with CG9825 was -0.0656 (inactive).

B9: CSN7 (protein)
chain: MTQDMLLGNEEPSKSKETFLEKFCVLAKSSTGAALLDVIRQALEAPNVFVFGELLAEPSVLQLKDGPDSKHFETLNLFAYGTYKEYRAQPEKFIELTPAMQKKLQHLTIVSLAIKAKSIPYALLLSELEIDNVRHLEDIIIEAIYADIIHGKLFQNTRILEVDYAQGRDIPPGYTGQIVETLQAWVNSCDSVSNCIEMQIKYANAEKSKRLINKERVEQDLINLKKVLKSQTSDSDESMQIDTHGPGTSGGLGQSELRKKPSKLRNPRSAAVGLKFSK
As to B9, the results for the MAPPIT interaction score in the experiment with CSN4 and in the experiment with Cog6 were 1.74 (inactive) and -0.342 (inactive), respectively.

B10: sgg (protein)
chain: MSGRPRTSSFAEGNKQSPSLVLGGVKTCSRDGSKITTVVATPGQGTDRVQEVSYTDTKVIGNGSFGVVFQAKLCDTGELVAIKKVLQDRRFKNRELQIMRKLEHCNIVKLLYFFYSSGEKRDEVFLNLVLEYIPETVYKVARQYAKTKQTIPINFIRLYMYQLFRSLAYIHSLGICHRDIKPQNLLLDPETAVLKLCDFGSAKQLLHGEPNVSYICSRYYRAPELIFGAINYTTKIDVWSAGCVLAELLLGQPIFPGDSGVDQLVEVIKVLGTPTREQIREMNPNYTEFKFPQIKSHPWQKVFRIRTPTEAINLVSLLLEYTPSARITPLKACAHPFFDELRMEGNHTLPNGRDMPPLFNFTEHELSIQPSLVPQLLPKHLQNASGPGGNRPSAGGAASIAASGSTSVSSTGSGASVEGSAQPQSQGTAAAAGSGSGGATAGTGGASAGGPGSGNNSSSGGASGAPSAVAAGGANAAVAGGAGGGGGAGAATAAATATGAIGATNAGGANVTDS
For the molecule B10, the MAPPIT interaction score in the experiment with CG9676 is 0.279 (inactive).

B11: Npc2a (protein)
chain: MLRYAVIACAALVVFAGALEFSDCGSKTGKFTRVAIEGCDTTKAECILKRNTTVSFSIDFALAEEATAVKTVVHGKVLGIEMPFPLANPDACVDSGLKCPLEKDESYRYTATLPVLRSYPKVSVLVKWELQDQDGADIICVEIPAKIQ
On to B11, for which the MAPPIT interaction score in the experiment with Caper is -0.361 (inactive).
